# In the supplement of paper PMC13380429:
# What was measured:
# [1] = tested on: Vero E6 infected with SARS-CoV-2; assay: morphology score (similarity to uninfected cells); higher = more like uninfected cells; conditions: 24 h
# [2] = tested on: Vero E6 infected with SARS-CoV-2; assay: SARS-CoV-2 infection rate relative to infected DMSO; higher = more infection, active = 60 or less; conditions: 24 h
Structure (SMILES),morphology score [1],SARS-CoV-2 infection rate [2]
NC(=O)[C@@H](CCC(F)(F)F)N(Cc1ccc(-c2ncon2)cc1F)S(=O)(=O)c1ccc(Cl)cc1 [avagacestat] (10 µM),0.0806,108% (inactive)
CC(=O)c1cc2c(o1)C(=O)c1ccccc1C2=O [napabucasin] (0.833333 µM),0.309,89% (inactive)
O/N=C/c1cc[n+](COC[n+]2ccc(/C=N/O)cc2)cc1 [obidoxime] (10 µM),-0.0437,108% (inactive)
CC1=C(/C=C/C(C)=C/C=C/C(C)=C/C=C/C=C(C)/C=C/C=C(C)/C=C/C2=C(C)CCCC2(C)C)C(C)(C)CCC1 [beta-carotene] (10 µM),0.0662,112% (inactive)
C[C@H]1O[C@@H](n2cc(F)c(=O)[nH]c2=O)[C@H](O)[C@@H]1O [doxifluridine] (10 µM),0.32,108% (inactive)
CCC(=O)O[C@H](CC(=O)O)C[N+](C)(C)C [levocarnitine-propionate] (10 µM),-0.0873,104% (inactive)
Cc1ccc(=O)n(-c2ccc(O)cc2)c1 (10 µM),-0.0543,94.5% (inactive)
CCCNC(C)C(=O)Nc1ccccc1C (stereo unspecified) [prilocaine] (10 µM),-0.208,112% (inactive)
CCOc1ccc(-c2nc(-c3cccc4c3CCC4NCCO)no2)cc1OCC (stereo unspecified) (10 µM),0.847,12% (active)
C=C[C@@]1(C)CC(=O)[C@]2(O)[C@@]3(C)[C@@H](O)CCC(C)(C)[C@@H]3[C@H](O)[C@H](OC(C)=O)[C@@]2(C)O1 [colforsin] (10 µM),0.455,83% (inactive)
Cc1cc2c(cc1CC(=O)c1sccc1S(=O)(=O)Nc1onc(C)c1Cl)OCO2 [sitaxentan] (10 µM),0.015,101% (inactive)
Clc1ccc(C(Cn2ccnc2)OCc2csc3c(Cl)cccc23)c(Cl)c1 (stereo unspecified) [sertaconazole] (10 µM),0.201,104% (inactive)
CO[C@@H]1[C@@H](O[C@@H]2O[C@H](C)[C@@H](O[C@H]3C[C@@](C)(O)[C@@H](OC(=O)CC(C)C)[C@H](C)O3)[C@H](N(C)C)[C@H]2O)[C@@H](CC=O)C[C@@H](C)[C@@H](O)/C=C/C=C/C[C@@H](C)OC(=O)C[C@H]1OC(C)=O [josamycin] (10 µM),-0.0313,113% (inactive)
CCOc1cc(C(C)(C)C)ccc1C1=N[C@@](C)(c2ccc(Cl)cc2)[C@@](C)(c2ccc(Cl)cc2)N1C(=O)N1CCN(CCCS(C)(=O)=O)CC1 (10 µM),-0.0507,104% (inactive)
O=C(O)CCC(=O)O [succinic-acid] (10 µM),-0.0828,106% (inactive)
O=C(O)CCCCN(CCc1ccccc1OCc1ccc(CCc2ccccc2)cc1)Cc1ccc(C(=O)O)cc1 [cinaciguat] (10 µM),-0.0659,102% (inactive)
CNC1CCCN(c2c(F)cc3c(=O)c(C(=O)O)cn(C4CC4)c3c2OC)C1 (stereo unspecified) [balofloxacin] (10 µM),-0.103,104% (inactive)
CCCCCn1cc(C(=O)NC23CC4CC(CC(C4)C2)C3)c(=O)c2cc(-c3ccccc3)ccc21 (10 µM),0.119,107% (inactive)
Nc1cccc(-c2cc3c(Oc4cccc(O)c4)ncnc3[nH]2)c1 (0.833333 µM),0.0833,104% (inactive)
COc1ccc(C(CN(C)C)C2(O)CCCCC2)cc1 (stereo unspecified) [venlafaxine] (10 µM),0.00722,110% (inactive)

Structure (SMILES),morphology score [1],SARS-CoV-2 infection rate [2]
C[C@H](N)[C@H](O)c1cccc(O)c1 [metaraminol] (10 µM),-0.0578,104% (inactive)
CCc1cc2c(s1)-n1c(C)nnc1CN=C2c1ccccc1Cl [etizolam] (10 µM),-0.0349,103% (inactive)
O=C(O)[C@@H]1C[C@@H](O)CN1 [L-hydroxyproline] (10 µM),0.203,101% (inactive)
COc1cc(NS(C)(=O)=O)ccc1Nc1c2ccccc2nc2ccccc12 [amsacrine] (10 µM),-0.0803,108% (inactive)
COC1=C2C[C@@H](C)C[C@H](OC)[C@H](O)[C@@H](C)/C=C(\C)[C@H](OC(N)=O)[C@@H](OC)/C=C\C=C(/C)C(=O)NC(=CC1=O)C2=O [geldanamycin] (0.833333 µM),-0.177,98.5% (inactive)
CO/N=C1/C[C@@H](C(=O)NC[C@@H](O)c2ccccc2)N(C(=O)c2ccc(-c3ccccc3C)cc2)C1 [OT-R-antagonist-1] (10 µM),0.118,98.5% (inactive)
CC[C@H]1[C@@H](O)[C@@H]2[C@H](CC[C@]3(C)[C@@H]([C@H](C)CCC(=O)O)CC[C@@H]23)[C@@]2(C)CC[C@@H](O)C[C@@H]12 [obeticholic-acid] (10 µM),0.174,101% (inactive)
CCN(CC)CCNC(=O)c1c(C)[nH]c(/C=C2\C(=O)Nc3ccc(F)cc32)c1C [sunitinib] (0.833333 µM),0.396,99% (inactive)
CN(C)CCCC(=O)Nc1ccc(C(=O)Nc2cccc(Nc3ncc(Cl)c(-c4c[nH]c5ccccc45)n3)c2)cc1 (10 µM),0.132,101% (inactive)
Cc1ccnc(NS(=O)(=O)c2ccc(N)cc2)n1 [sulfamerazine] (10 µM),0.0324,108% (inactive)
Cc1ccc(C(=O)Nc2ccc(Oc3cc4cnn(C)c4cc3-c3cn[nH]c3)c(F)c2)c(=O)n1-c1ccc(F)cc1 (0.833333 µM),0.172,106% (inactive)
CN1Cc2c(N)cccc2C(c2ccccc2)C1 (stereo unspecified) [nomifensine] (10 µM),-0.106,109% (inactive)
O=C(O)Cn1c(C(=O)Nc2nc(-c3ccccc3Cl)cs2)cc2ccccc21 (10 µM),0.162,93% (inactive)
COc1cc2c(NC3CCN(C)CC3)nc(N3CCCN(C)CC3)nc2cc1OCCOCCN(C)C (10 µM),0.108,110% (inactive)
CN(Cc1ccccc1)C(=O)[C@H](Cc1ccc2ccccc2c1)NC(=O)[C@@H]1CCCN1C(=O)Nc1ccccc1[N+](=O)[O-] (10 µM),0.00351,108% (inactive)
Cc1nc2cnc3ccc(C#Cc4cccnc4)cc3c2n1-c1ccc(C(C)(C)C#N)cc1 (10 µM),0.114,109% (inactive)
Clc1cccc2c1CN(C1=NCCN1)C2 (10 µM),0.132,93.5% (inactive)
O=C(O)c1cc(O)c(O)c(O)c1 [gallic-acid] (10 µM),-0.19,110% (inactive)
Cc1c(NC(=O)N2CCOCC2)ccc2c1c1ccccc1n2C(C)C (10 µM),0.121,106% (inactive)
O=C(CCCN1CCC(O)(c2ccc(Br)cc2)CC1)c1ccc(F)cc1 [bromperidol] (10 µM),-0.0835,106% (inactive)

Structure (SMILES),morphology score [1],SARS-CoV-2 infection rate [2]
CC(=O)O[C@]1(C(C)=O)CC[C@H]2[C@@H]3CCC4=CC(=O)CCC4=C3[C@@H](c3ccc(N(C)C)cc3)C[C@@]21C [Ulipristal acetate] (10 µM),0.286,104% (inactive)
CCc1ccc(C(=O)C(C)CN2CCCCC2)cc1 (stereo unspecified) [eperisone] (10 µM),0.374,80% (inactive)
Cc1ccc(NC(=O)C(C)C)cc1C1CCN(Cc2ccc(Oc3ccc(F)c(F)c3)cc2)CC1 (0.833333 µM),0.375,90.5% (inactive)
CC[N+]1(C)CCCC(OC(=O)C(O)(c2ccccc2)c2ccccc2)C1 (stereo unspecified) [pipenzolate] (10 µM),0.153,98% (inactive)
COc1ccc2cc([C@H](C)C(=O)O)ccc2c1 [naproxen] (10 µM),-0.0223,106% (inactive)
COc1cc2c(cc1C(F)(F)F)N(C(=O)Nc1cc(F)cc(-c3cccnc3)c1)CC2 (10 µM),-0.0154,106% (inactive)
C[C@H]1O[C@@H](Oc2c(-c3cc(O)c(O)c(O)c3)oc3cc(O)cc(O)c3c2=O)[C@@H](O)[C@@H](O)[C@@H]1O [myricitrin] (10 µM),0.147,103% (inactive)
Cc1cccc(C(=O)NCN2CCN(c3ccccc3C#N)CC2)c1 (10 µM),0.161,102% (inactive)
CN[C@H]1CN(c2ccc3c(=O)c(C(=O)O)cn(-c4nccs4)c3n2)C[C@@H]1OC [voreloxin] (0.833333 µM),0.068,104% (inactive)
C[C@]12CC[C@@H]3c4ccc(O)cc4CC[C@H]3[C@@H]1CC[C@@H]2O [estradiol] (10 µM),-0.0909,116% (inactive)
CCn1c(=O)n(C2=C(CO)CN(CC3CCCCCCC3)CC2)c2ccccc21 [trap-101] (10 µM),-0.109,103% (inactive)
CCOC(=O)C(=O)Nc1cccc(OC)c1C(N)=O (10 µM),-0.179,102% (inactive)
O=C(c1ccc(F)c(F)c1Nc1ccc(I)cc1F)N1CC(O)([C@@H]2CCCCN2)C1 [cobimetinib] (0.833333 µM),-0.272,116% (inactive)
O=C(C1CC1)N1CC[C@@H](Cc2n[nH]c(=O)n2-c2ccc(-c3ccc4occc4c3)cc2)C1 (10 µM),0.269,90.5% (inactive)
NC(=O)c1ncn([C@@H]2O[C@H](CO)[C@@H](O)[C@H]2O)c1N [acadesine] (10 µM),0.00261,98.5% (inactive)
NC(N)=Nc1nc(CSCC/C(N)=N/S(N)(=O)=O)cs1 [Famotidine] (10 µM),-0.0119,106% (inactive)
OC(c1ccccc1)(c1ccccc1)C1CCNCC1 [azacyclonol] (10 µM),-0.109,110% (inactive)
Fc1ccc(C(c2ccccc2)(c2ccccc2F)n2ccnc2)cc1 (stereo unspecified) [flutrimazole] (10 µM),0.166,108% (inactive)
